# Most compounds without a hit are left out; they make up all but 6% or so of the library.
# D1 antag: antagonists of human D1 dopamine receptor; P21728; HEK293 TREx D1 cells, calcium flux, dopamine EC80; hits give low values; activity change, negative = inhibition, % at 10 µM; 3.2% of 360,000 active; AID 504652; in the data active = activity change below about -30%; also: % is scaled to controls: 0 for no effect and ±100 for the full control effect
#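 Allosteric or orthosteric antagonism assessed as attenuation of the calcium response to EC80 dopamine, added 180 s after compound, in induced HEK293 Trex D1 cells loaded with no-wash calcium dye.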
# D3 ag: D3 dopamine receptor (human) agonism | D3R DiscoveRx beta-arrestin cells, luminescence, 90 min | max activation, % | AID 652048 | 0.58% of 410,000 active | P35462; in the data active = max activation above about 30%; also: 0% is about no effect
# Target sequence (P35462 whole entry, looked up): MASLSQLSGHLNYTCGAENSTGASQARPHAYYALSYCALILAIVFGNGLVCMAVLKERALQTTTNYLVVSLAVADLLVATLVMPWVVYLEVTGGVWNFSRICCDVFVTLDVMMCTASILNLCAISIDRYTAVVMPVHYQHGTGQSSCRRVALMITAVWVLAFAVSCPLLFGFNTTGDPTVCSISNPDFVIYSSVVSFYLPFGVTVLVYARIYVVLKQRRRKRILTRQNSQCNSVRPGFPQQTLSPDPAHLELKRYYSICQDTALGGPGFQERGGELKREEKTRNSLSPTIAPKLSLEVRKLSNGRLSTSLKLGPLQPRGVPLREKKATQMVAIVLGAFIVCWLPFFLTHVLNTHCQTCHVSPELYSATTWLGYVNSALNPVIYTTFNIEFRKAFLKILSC
#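 Agonist mode: compounds and dopamine controls were applied to plated cells for 90 min at 37 degrees C after an overnight attachment at 1500 cells/well. Luminescent read-out followed 30 - 60 minutes at room temperature with DiscoveRx detection reagent.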
# DRD3 antagonist: antagonists of human D3 dopamine receptor. D3R cells, DiscoveRx beta-arrestin luminescence, antagonist mode; hits give low values. max response, negative = inhibition, %. 2.5% of 360,000 active. AID 652054; in the data active = max response below about -50%; inconclusive = no clear call, values can overlap the other calls; also: % is scaled to controls: 0 for no effect and ±100 for the full control effect
#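 Cells expressing the human receptor were seeded at 1500 cells/well, incubated overnight at 37 degrees C in 5% CO2, then exposed to library compounds with dopamine controls for 90 minutes at 37 degrees C before luminescent detection.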
# D1 agonist: agonists of human D1 dopamine receptor | AID 504660 | activation, % at 2 µM | P21728 | 1% of 360,000 active | HEK293 T-REx D1 cells, calcium flux, agonist mode; in the data active = activation above about 30%; also: 0% is about no effect
#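 Tetracycline-induced HEK293 TREx D1 cells, force-coupled to calcium signalling, were dye-loaded with a no-wash calcium kit. Compound was pin-added after a 10 s baseline. Fluorescence was read kinetically at 1 cycle/s for 180 s, with calcium rises flagged as agonism.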
# D1 potentiator: potentiators of human D1 dopamine receptor. P21728. HEK293 TREx D1 cells, calcium flux, dopamine EC20 potentiation. potentiation, % at 10 µM. 0.036% of 360,000 active. AID 504651; in the data active = potentiation above about 30%; also: 0% is about no effect
# An asterisk follows results filed as active; ? = inconclusive; · = no result given.
SMILES,D1 antag,D3 ag,DRD3 antagonist,D1 agonist,D1 potentiator
O=C(CCCN1C(=O)CCC1=O)Nc1ccc(Br)cc1F,-32*,-5,13,1,-3
Cc1ccc(NS(=O)(=O)c2c(C)[nH]c(C)c2C(=O)N2CCCCC2)cc1C,4,1,?,1,-5
O=C(COC(=O)C1COc2ccccc2O1)c1ccccc1 (stereo not drawn),·,4,9,·,·
Cc1oc2ccc(NS(=O)(=O)c3ccc(F)cc3)cc2c1C(=O)O,16,-12,-15,-1,3
CC(NC(=O)C1CCC(C(C)(C)C)CC1)C(c1ccccc1)N1CCOCC1 (stereo not drawn),0,2,2,2,2
O=C(O)CC1S/C(=N/N=C/C2CC=CCC2)NC1=O (stereo not drawn),-35*,-20,?,2,-6
COc1ccc(NC(=O)c2ccc(NC(=O)CN3CCN(c4ccc(O)cc4)CC3)cc2)cc1,·,82*,8,·,·
CCCC/C(=N\NC(=O)c1ccc(Br)o1)c1ccccc1,-66*,7,8,1,-4
COc1ccc(OCC(O)CN2CCN(c3ccc(OC)cc3)CC2)cc1 (stereo not drawn),-15,-18,?,0,9
CCCCC(=O)NC1(C(F)(F)F)C(=O)Nc2c1c(=O)[nH]c(=O)n2-c1ccc(C)c(C)c1 (stereo not drawn),-3,-6,·,0,-4
CN(Cc1ccccc1)CC(O)COc1ccc(CNCCc2cccnc2)cc1 (stereo not drawn),4,-10,-7,8,-6
CCN(CC)CCCNC(=O)c1cc(-c2ccc(OC)c(OC)c2)on1,4,7,·,-2,2
COc1cccc(CNCc2cc(OC)cc(OC)c2)c1,-12,-8,0,10,-8
Cc1ccc2oc3c(c(=O)c2c1)C(c1cccc(O)c1)N(Cc1ccccc1Cl)C3=O (stereo not drawn),-55*,-6,·,1,1
O=c1[nH]c(CSc2nnc(NCCCN3CCOCC3)s2)nc2cc(Cl)ccc12,8,-2,-63*,0,-1
Cc1nnc2ccc(N3CCN(C(=O)c4ccccc4)CC3)nn12,-62*,0,21,0,-2
COc1ccc(C(O)(CCN2CCCCC2)C2CCCCC2)cc1 (stereo not drawn),6,-41,-52*,2,3
O=C(NC(CO)C(O)c1ccc([N+](=O)[O-])cc1)C(Cl)Cl (stereo not drawn),-81*,-23,0,1,-12
CCC(=O)Nc1ccc(C(=O)Cn2ncc(Cl)c(Cl)c2=O)cc1,-1,-9,?,-2,0
COc1ccc(NC(=O)c2cc(C3CCCCN3S(=O)(=O)c3ccc(F)cc3F)on2)c(C)c1 (stereo not drawn),·,8,7,·,·
CC(C)(C)OC(=O)C[C@H]1C/C=C\C[C@H](CC(=O)N(CCO)Cc2ccccc2)C(=O)NCCOC1=O,·,-1,30,·,·
CC/C(=N\Nc1ccc([N+](=O)[O-])cc1)c1ccccc1,-34*,2,11,24,-10
Cc1ncoc1C(=O)NC1CCCc2c1cnn2-c1ccc(C(C)(C)C)cc1 (stereo not drawn),-14,30*,34,11,-4
COc1cc(NC(=O)c2cc(-c3ccccc3O)no2)cc(OC)c1OC,12,-5,·,0,-1
COc1ccc(/C=C/CN2CCCC(CO)(Cc3cccc(Cl)c3)C2)cc1 (stereo not drawn),-8,-17,-60*,8,2
SMILES,D1 antag,D3 ag,DRD3 antagonist,D1 agonist,D1 potentiator
O=C(Nc1cccc(-n2cccn2)c1)C1CCCN(Cc2ccccc2F)C1 (stereo not drawn),-36*,-5,-2,6,-8
CN(c1nnc(NC(=O)Nc2ccc(Br)cc2)s1)C1CCCCC1,5,9,·,3,-1
COc1ccc(NS(=O)(=O)c2cccc(C(=O)NCc3ccccc3CN3CCOCC3)c2)cc1,·,-13,3,·,·
COC(=O)c1sccc1NC(=O)Nc1ccc(F)cc1,15,2,14,1,-1
O=C(Nc1ccc(Nc2ccccc2)cc1)c1c(F)c(F)c(F)c(F)c1F,-31*,0,0,9,-12
COc1ccc(C(=O)OCc2c(-c3ccccc3)ncc3ccccc23)cc1,·,-28,-50*,·,·
Cc1ccc(C)c(OCC(O)CN2CCC(Cc3ccccc3)CC2)c1 (stereo not drawn),-78*,-9,-7,47*,-18
CNS(=O)(=O)c1ccc(CCC(=O)N2CCN(c3ccccc3OC)CC2)cc1,8,37*,39,3,-8
Cc1ccc(-n2ncc(C(=O)NCCc3ccsc3)c2C2CCN(C(=O)OC(C)(C)C)CC2)cc1C,-4,3,·,3,-4
CN(C)CCC(=O)N1C/C(=C/c2ccccc2)C(=O)/C(=C\c2ccccc2)C1,·,-24,-85*,·,·
CC1(C)[C@@H](O)CC[C@]2(C)[C@H]3C(=O)C=C4[C@@H]5C[C@@](C)(C(=O)O)CC[C@]5(C)CC[C@@]4(C)[C@]3(C)CC[C@@H]12,28,18,0,2,1
O=C(NC(=S)Nc1ccccn1)c1cccc([N+](=O)[O-])c1,-55*,-10,0,0,-6
O=C(O)[C@@H]1CSCN1,·,-20,·,·,·
Nc1nc(-c2ccccc2)c(-c2ccccc2)n1N,8,1,-7,10,-3
CCOc1cc(CN2CCN(c3cccc(C(F)(F)F)c3)CC2)ccc1OC,-13,-23,-89*,-1,-3
O=C(CN1C(=O)NC2(CCCCCCC2)C1=O)Nc1ccc(Br)cc1,-40*,3,-13,0,2
COc1cc(C2C(C(C)=O)=C(O)C(=O)N2Cc2ccccc2)ccc1O (stereo not drawn),-32*,12,5,2,-5
S=C1NCCc2ccccc2C1c1ccccc1Cl (stereo not drawn),-4,-3,-64*,-1,3
CC(=O)Nc1ccc(S(=O)(=O)Nc2ccc(S(=O)(=O)Nc3nc(C)cc(C)n3)cc2)cc1,-20,-13,1,4,-1
Cc1cc(C)n(C(=O)/C(C#N)=N/Nc2cc(Cl)cc(Cl)c2)n1,-34*,8,22,20,-6
Cc1ccc(N/C(N)=N/c2nc(CSc3nnc(N)s3)cc(=O)[nH]2)cc1,-34*,-4,1,5,-4
COC(=O)c1scc(-c2ccc(C)cc2)c1S(=O)(=O)Nc1ccc(NC(C)=O)cc1,-3,-27,·,5,-3
CCc1ccc(O)c(CNCCNCc2cc(CC)ccc2O)c1,-9,-36,3,31*,-2

# Screens from PubChem BioAssay.
